Assay results: the supplement of paper PMC6555819

Legend:
Test in all cases: PBM binding z-score (relative to random genomic background probes); higher = stronger binding; sequences stand for … in GC…GCGATTGACAGCGTAGAATGAAGG
[1] = tested on: FXR:RXRa (NR concentration 270 nM, RXRa partner concentration 90 nM)
Method in brief: (§1)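 Each nuclear receptor dimer, without ligand, was incubated for 1 h on custom Agilent 4×180K protein-binding microarrays. Binding was detected with antibodies against each partner (one per run), and scanned fluorescence was regression-normalized. The binding z-scores are referenced to random human genomic background probes.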

[2] = tested on: LXRa:RXRa (NR concentration 270 nM, RXRa partner concentration 90 nM)
Method in brief: as §1

[3] = tested on: LXRa homodimer (NR concentration 270 nM)
Method in brief: as §1

[4] = tested on: LXRb:RXRa (NR concentration 270 nM, RXRa partner concentration 90 nM)
Method in brief: as §1

[5] = tested on: LXRb homodimer (NR concentration 270 nM)
Method in brief: as §1

[6] = tested on: PPARa:RXRa (NR concentration 270 nM, RXRa partner concentration 90 nM)
Method in brief: as §1

[7] = tested on: PPARg:RXRa (NR concentration 180 nM, RXRa partner concentration 90 nM)
Method in brief: as §1

[8] = tested on: PPARg:RXRa 270nM:90nM, anti-RXR (NR concentration 270 nM, RXRa partner concentration 90 nM)
Method in brief: as §1

[9] = tested on: PPARg:RXRa 30nM:10nM, anti-RXR (NR concentration 30 nM, RXRa partner concentration 10 nM)
Method in brief: as §1

[10] = tested on: PPARg:RXRa 90nM:30nM, anti-RXR (NR concentration 90 nM, RXRa partner concentration 30 nM)
Method in brief: as §1

[11] = tested on: PPARg:RXRa DBDmut IVT, anti-RXR (DBD mutation: RXRa K156A/R161A, NR concentration 270 nM, RXRa partner concentration 90 nM)
Method in brief: as §1

[12] = tested on: PPARg:RXRa IVT, anti-PPARg (NR concentration 270 nM, RXRa partner concentration 90 nM)
Method in brief: as §1

[13] = tested on: PPARg DBDmut:RXRa IVT, anti-PPARg (DBD mutation: PPARg1 K132A/R137A, NR concentration 270 nM, RXRa partner concentration 90 nM)
Method in brief: as §1

[14] = tested on: PPARg DBDmut IVT, anti-PPARg (DBD mutation: PPARg1 K132A/R137A, NR concentration 270 nM)
Method in brief: as §1

[15] = tested on: PPARg homodimer (NR concentration 180 nM)
Method in brief: as §1

[16] = tested on: PXR:RXRa (NR concentration 270 nM, RXRa partner concentration 90 nM)
Method in brief: as §1

[17] = tested on: PXR homodimer (NR concentration 270 nM)
Method in brief: as §1

[18] = tested on: RARa:RXR (NR concentration 270 nM, RXRa partner concentration 90 nM)
Method in brief: as §1

[19] = tested on: RARa homodimer (NR concentration 270 nM)
Method in brief: as §1

[20] = tested on: RARb:RXRa (NR concentration 270 nM, RXRa partner concentration 90 nM)
Method in brief: as §1

| Sequence | PBM binding z-score [1] | PBM binding z-score [2] | PBM binding z-score [3] | PBM binding z-score [4] | PBM binding z-score [5] | PBM binding z-score [6] | PBM binding z-score [7] | PBM binding z-score [8] | PBM binding z-score [9] | PBM binding z-score [10] | PBM binding z-score [11] | PBM binding z-score [12] | PBM binding z-score [13] | PBM binding z-score [14] | PBM binding z-score [15] | PBM binding z-score [16] | PBM binding z-score [17] | PBM binding z-score [18] | PBM binding z-score [19] | PBM binding z-score [20] |
| --- | --- | --- | --- | --- | --- | --- | --- | --- | --- | --- | --- | --- | --- | --- | --- | --- | --- | --- | --- | --- |
| CCAGACAGGTGGAAGGTAACTCAGTCTGGTACGC | -0.299 | -0.335 | -0.385 | -0.402 | -0.752 | 0.13 | 0.719 | 1.5 | -0.203 | 0.663 | -0.367 | -0.196 | -1.35 | -1.42 | 0.35 | -0.242 | -0.0179 | -0.223 | 0.246 | -0.313 |
| CGCCAAAGTTCAAGGTAACGTAACAGAAAGCAGC | 6.49 | 5.62 | 3.2 | 3.55 | 0.961 | 5.17 | 4 | 4.83 | 1.8 | 3.27 | 0.89 | 1.7 | 0.701 | 0.562 | 1.95 | 4.18 | 2.34 | 3.4 | 1.12 | 5.28 |
| CCGAGTAGGTTATGGGGCATGCAGGCAACGGTGA | 0.144 | 0.219 | -0.12 | 0.502 | -0.337 | 1.93 | 3.81 | 4.62 | 2.08 | 4.14 | 2.71 | 3.37 | -0.039 | -0.361 | 0.867 | -0.014 | -0.179 | 0.374 | 0.0539 | 1.03 |
| GCTAGCCGGCCATTTGGGTCACTCAATGACGGGC | 0.14 | -0.0989 | -0.475 | -0.0153 | -0.65 | 1.12 | 0.338 | 0.0131 | -0.633 | -0.159 | 0.149 | 1.18 | -0.74 | -1.42 | -0.135 | 0.15 | -0.217 | 0.452 | -1.3 | 1.19 |
| TCTTGTATATCAACAGGAGGTTAAGAAAGATCGA | 0.413 | 1.42 | 0.536 | 1.16 | 0.307 | 1.29 | 0.477 | 1.5 | 3.07 | 2.27 | 1.71 | 0.652 | 1.56 | 1.04 | 0.679 | 1.2 | 0.265 | 1.32 | 0.86 | 0.806 |
| TCGAGTAGGTTAGTCGGGGCATTCACCCAACATA | 0.0292 | 0.103 | -0.165 | 0.627 | -0.651 | 0.713 | 0.0859 | 0.905 | 0.99 | 0.993 | 2.26 | 1.7 | -0.581 | -0.56 | 0.252 | 0.243 | -0.193 | 0.377 | 0.343 | 0.447 |
| TGAATGAGGTTCTAAGATCAGGGAACGTTGCAAA | -0.725 | -0.693 | -0.989 | -0.763 | -0.398 | -0.344 | -0.0951 | -0.03 | -0.103 | 0.161 | -0.614 | 0.0916 | -0.614 | -0.528 | -0.83 | -0.331 | -0.563 | -0.599 | -0.564 | -0.67 |
| TCGAGTAGGTTACCAATGGGGCATTCCGCTTTCT | 0.135 | 1.46 | -0.855 | 0.838 | -1.11 | 1.01 | -0.123 | 1.1 | 1.11 | 0.974 | 3.12 | 2.43 | -0.775 | -0.0752 | -0.326 | -0.00662 | -1.08 | 0.186 | -1.04 | 0.81 |
| TCTGCTAGGTCAACGGTGGTCAGCTAATCTGCTA | 3.59 | 2.75 | -0.0402 | 1.6 | -0.0139 | 3.54 | 3.35 | 3.81 | 2.45 | 3.42 | 4.54 | 4.36 | -0.104 | -0.365 | 1.38 | 1.99 | -0.742 | 2.38 | -0.57 | 4.05 |
| GTAACGAGGGCAAGTTGATAGCAGAGTTTGATGG | 0.832 | 0.576 | -0.256 | 0.49 | 0.052 | 1.9 | 1.29 | 1.19 | 0.279 | 0.807 | 3.49 | 3.09 | 0.298 | 0.937 | 0.983 | 0.884 | 1.23 | 0.596 | 0.449 | 2.58 |
| GCTATTAGTTGATAGGGCAACCGAATGATTCTCG | 0.0649 | -0.305 | -0.0602 | -0.111 | -0.693 | 0.29 | 0.713 | 1.48 | 0.376 | 0.928 | 0.375 | 0.394 | -0.22 | -0.757 | 0.294 | -0.353 | -0.032 | 0.0949 | 0.352 | 0.561 |
| ACTATTAGTTGAGACTAGGGCAACCGATAGGTTG | -0.2 | -0.21 | -0.416 | -0.304 | 0.0178 | 0.296 | 0.679 | 0.33 | 0.227 | -0.101 | 1.02 | 2.46 | 0.767 | 0.914 | -0.0941 | -0.323 | -0.0618 | -0.0584 | 0.518 | 0.583 |
| CCTACTGGGCCATCAGGTCATTGAAATCAACGTT | 1.33 | 1.07 | 1.03 | 1.45 | -0.244 | 2.74 | 2.67 | 3.66 | 1.23 | 2.99 | 4.17 | 4.91 | -0.467 | -0.409 | 0.78 | 1.25 | 0.298 | 1.68 | 0.289 | 2.04 |
| TCATATATGTAAATGCTAGGTGAAAGTCCGATCT | 0.494 | 0.5 | 0.273 | 0.561 | 0.139 | 0.627 | 0.741 | 1.86 | 3.23 | 2.59 | 2.12 | 0.736 | 1.47 | 0.87 | -0.136 | 0.601 | 0.0676 | 0.644 | 0.525 | 0.329 |
